Results filed as inconclusive are left out. Activity calls are given as the source filed them. Unless noted, calls come from the whole dose curve; as a rule, active = well fitted curve in the direction sought with a large enough effect in the repeat runs; inconclusive = weak or mixed curves; inactive = no such curve, though single readings can be large; an effect the other way counts as inactive or inconclusive.
Columns and labels:
[1] = target: Retinoic acid receptor RXR-alpha (Homo sapiens) (UniProt P19793); assay: qHTS assay to identify small molecule agonists of the RXR signaling pathway (AID 1159527; calls by dose curve; note: nearly all actives have a fitted effect of over 35% in size)
Summary of the method: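 GeneBLAzer RXR-alpha-UAS-bla HEK 293T cells in 2% charcoal-stripped FBS medium were exposed to compounds for 16 hr at 37 C in agonist mode. Beta-lactamase reporter read as 460/530 nm FRET ratio after 2 hr substrate loading.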

[2] = qHTS assay to identify small molecule agonists of the RXR signaling pathway - cell viability counter screen (AID 1159529); note: nearly all actives have a fitted effect of over 50% in size; note: potency is the fitted concentration of half-maximal effect; for activity change, negative = cytotoxicity: series mostly up to about 77 µM
Summary of the method: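 RXR-alpha-UAS-bla HEK 293T cells in medium with 2% charcoal-stripped FBS were pre-incubated 5 hr, then compound-treated 16 hr at 37 C. Viability was read by CellTiter-Glo luminescence in the same wells as the beta-lactamase assay, with tetraoctyl ammonium bromide as positive control.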

[3] = qHTS assay to identify small molecule antagonists of the retinoid acid receptor (RAR) signaling pathway - cell viability counter screen (AID 1159551); note: nearly all actives have a fitted effect of over 35% in size
Summary of the method: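 Measured by luminescent ATP detection, viability reflects C3RL4 cells treated 6 h at 37 C with test chemicals in the presence of 1 uM (final) retinol.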

[4] = qHTS assay to identify small molecule antagonists of the retinoic acid receptor (RAR) signaling pathway (AID 1159552; note: nearly all actives have a fitted effect of over 50% in size)
Summary of the method: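 Retinol signaling pathway inhibitors screened in C3RL4 RARE-luciferase reporter cells seeded overnight at 37 C, then compounds added with 1 uM (final) retinol as pathway substrate. After 6 hr at 37 C, luciferase luminescence read after 30 min at room temperature.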

[5] = qHTS assay to identify small molecule antagonists of the estrogen related receptor (ERR) signaling pathway from Tox21 library - cell viability counter screen (AID 1224834); note: nearly all actives have a fitted effect of over 30% in size; note: potency is the fitted concentration of half-maximal effect
Summary of the method: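 Seeded ERR cells were rested 6 h at 37 C/5% CO2 before compounds, positive and negative controls or DMSO were added. Incubation continued for 17.5 h, and viability was then quantified by CellTiter-Fluor fluorescence.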

[6] = target: Luciferin 4-monooxygenase (Photinus pyralis) (UniProt P08659); assay: qHTS assay to identify small molecule inhibitors of firefly luciferase (AID 1224835); note: series mostly up to about 120 µM; nearly all actives have a fitted effect of over 25% in size
Summary of the method: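 Inhibition of purified Photinus luciferase is measured by luminescence. Substrate levels (D-luciferin, ATP) sit at their KM values. Each compound is tested in a concentration series.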

[7] = qHTS assay to identify small molecule agonists of the constitutive androstane receptor (CAR) signaling pathway - cell viability counter screen (AID 1224836); note: nearly all actives have a fitted effect of over 45% in size; note: potency is the fitted concentration of half-maximal effect; for viability change, negative = cytotoxic: series mostly up to about 92 µM
Summary of the method: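 HepG2 cells stably carrying hCAR and a CYP2B6-2.2kb reporter; 15-concentration compounds plus PK11195 (final 0.75 uM), 23 hr at 37 C/5% CO2. Viability read by CellTiter-Fluor fluorescence.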

[8] = qHTS assay to identify small molecule antagonists of the constitutive androstane receptor (CAR) signaling pathway - cell viability counter screen (AID 1224837); note: nearly all actives have a fitted effect of over 45% in size; note: potency is the fitted concentration of half-maximal effect; for activity change, negative = cytotoxicity: series mostly up to about 92 µM
Summary of the method: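 To flag cytotoxic false antagonists, HepG2 hCAR/CYP2B6-2.2kb cells were treated 23 hr with 15-concentration compound series and 50 nM CITCO at 37 C/5% CO2; CellTiter-Fluor fluorescence was the measured end point.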

[9] = qHTS assay to identify small molecule antagonists of the estrogen related receptor signaling pathway with the pleiotropic PPARgamma coactivator (PGC) from Tox21 10K library - cell viability counter screen (AID 1224840; active = well fitted cell-killing curve with a large enough effect in the repeat runs, not every such curve was filed as active; note: nearly all actives have a fitted effect of over 40% in size)
Summary of the method: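 Seeded PGC/ERR cells (2,000/well, 6 h, 37 C/5% CO2) get compound by pin tool; 17.5 h incubation at 37 C; CellTiter-Fluor added, 30 min, fluorescence measured.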

[10] = qHTS assay to identify small molecule agonists of the retinoic acid receptor (RAR) signaling pathway (AID 1159553)
Summary of the method: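 6 hr compound exposure (DMSO vehicle) of overnight-plated C3RL4 RARE-luc cells at 37 C; luminescence quantified after 30 min RT with luciferase reagent.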

[11] = qHTS assay to identify small molecule antagonists of the estrogen related receptor (ERR) signaling pathway - cell viability counter screen (AID 1224818); note: series mostly up to about 46 µM
Summary of the method: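 Compounds dissolved in DMSO were applied to ERR cells seeded at 2,000 per well 6 h earlier. Cell viability followed 17.5 h later via 30-min CellTiter-Fluor fluorescence.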

[12] = qHTS assay to identify small molecule antagonists of the estrogen related receptor (ERR) signaling pathway (AID 1224819;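 note: luminescence from an ERR-driven luciferase reporter measured with One-Glo reagent; series mostly up to about 46 µM; nearly all actives have a fitted effect of over 50% in size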)
Summary of the method: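 Compounds dissolved in DMSO were pin-transferred onto ERR cells that had been plated 6 h earlier, and cells were then incubated 18 h at 37 C; signal was luciferase luminescence via One-Glo.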

[13] = qHTS assay to identify small molecule agonists of the estrogen related receptor (ERR) signaling pathway (AID 1224820)
Summary of the method: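 An ERR cell line provided by NTP was seeded at 2,000 cells per well and allowed to settle for 6 h before compounds in DMSO were added. After 18 h at 37 C, luciferase activity was measured by One-Glo luminescence.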

[14] = tested on: estrogen-related receptor alpha (ERRalpha) with PGC-1alpha coactivator, human; assay: qHTS assay to identify small molecule antagonists of the estrogen related receptor signaling pathway with the pleiotropic PPARgamma coactivator (PGC) (AID 1224821; calls by dose curve;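 note: series mostly up to about 46 µM; lower luminescence signal means antagonism of PGC/ERR signalling; nearly all actives have a fitted effect of over 50% in size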)
Summary of the method: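 A PGC/ERR cell line supplied by NTP is seeded, allowed 6 h at 37 C, and treated with test compounds in DMSO for 18 h. Signal is then measured as luciferase luminescence using One-Glo.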

[15] = qHTS assay to identify small molecule antagonists of the estrogen related receptor signaling pathway with the pleiotropic PPARgamma coactivator (PGC) cell viability counter screen (AID 1224822; note: series mostly up to about 46 µM)
Summary of the method: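 Counter screen for cell viability: PGC/ERR cells, 6 h pre-incubation after plating, 17.5 h compound exposure at 37 C, fluorescence from CellTiter-Fluor after 30 min.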

[16] = qHTS assay to identify small molecule agonists of the estrogen related receptor signaling pathway with the pleiotropic PPARgamma coactivator (PGC) (AID 1224823)
Summary of the method: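 Compounds dissolved in DMSO are added by pin tool to PGC/ERR cells that have settled for 6 h, and incubation continues 18 h at 37 C. Reporter output is measured as One-Glo luminescence.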

[17] = target: Nuclear receptor subfamily 1 group I member 3 (Homo sapiens) (UniProt Q14994); assay: qHTS assay to identify small molecule antagonists of the constitutive androstane receptor (CAR) signaling pathway (AID 1224838);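 note: HepG2 cells stably expressing hCAR with CYP2B6 luciferase reporter stimulated by CITCO; nearly all actives have a fitted effect of over 40% in size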
Summary of the method: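 Human hepatoma HepG2 cells expressing hCAR and a CYP2B6 promoter (2.2 kb) luciferase construct; compound titration (15 points) with 50 nM CITCO final, 24 h at 37 C/5% CO2; luminescence via ONE-Glo after 30 min at room temperature.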

[18] = target: Nuclear receptor subfamily 1 group I member 3 (Homo sapiens) (UniProt Q14994); assay: qHTS assay to identify small molecule agonists of the constitutive androstane receptor (CAR) signaling pathway (AID 1224839); note: nearly all actives have a fitted effect of over 15% in size; note: potency is the fitted concentration of half-maximal effect;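 for activation: HepG2 cells stably carrying human CAR and a CYP2B6 luciferase reporter; series mostly up to about 92 µM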
Summary of the method: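 HepG2 cells stably co-transfected with hCAR and a CYP2B6-2.2kb luciferase reporter; compounds at 15 concentrations with 0.75 uM PK11195 present. After 24 hr at 37 C, luciferase read by ONE-Glo luminescence.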

[19] = qHTS assay to identify small molecule antagonists of the estrogen related receptor signaling pathway with the pleiotropic PPARgamma coactivator (PGC) from Tox21 10K library (AID 1224841; call rule not given here)
Summary of the method: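 Test chemicals dissolved in DMSO were applied to pre-incubated (6 h) PGC/ERR cells at 2,000 cells/well for an 18 h, 37 C treatment; reporter luminescence was then read using One-Glo.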

[20] = qHTS assay to identify small molecule agonists of the estrogen related receptor signaling pathway with the pleiotropic PPARgamma coactivator (PGC) from Tox21 10K library (AID 1224842); note: nearly all actives have a fitted effect of over 15% in size
Summary of the method: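 Luminescence from One-Glo (30 min, room temperature) measured after PGC/ERR cells had 18 h at 37 C with pinned compound (23 nL in DMSO). Cells had been seeded at 2,000 per well and pre-incubated 6 h.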
% is set by controls: 0 for no effect and ±100 for the full control effect.

Chain of Retinoic acid receptor RXR-alpha (Homo sapiens) (P19793 whole entry, looked up): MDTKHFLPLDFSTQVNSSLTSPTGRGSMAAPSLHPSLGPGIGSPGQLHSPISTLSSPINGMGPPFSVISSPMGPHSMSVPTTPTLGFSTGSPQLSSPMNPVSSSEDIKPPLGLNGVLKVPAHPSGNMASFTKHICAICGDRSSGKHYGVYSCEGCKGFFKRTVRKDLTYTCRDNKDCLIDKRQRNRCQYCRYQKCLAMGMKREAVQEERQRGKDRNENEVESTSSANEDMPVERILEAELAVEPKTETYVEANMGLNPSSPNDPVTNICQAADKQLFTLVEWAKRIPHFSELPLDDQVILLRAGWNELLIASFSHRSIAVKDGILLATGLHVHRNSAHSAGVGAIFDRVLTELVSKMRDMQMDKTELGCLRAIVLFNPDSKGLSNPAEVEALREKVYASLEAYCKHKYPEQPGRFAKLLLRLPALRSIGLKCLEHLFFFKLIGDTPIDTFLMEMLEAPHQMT
Chain of Nuclear receptor subfamily 1 group I member 3 (Homo sapiens) (Q14994 whole entry, looked up): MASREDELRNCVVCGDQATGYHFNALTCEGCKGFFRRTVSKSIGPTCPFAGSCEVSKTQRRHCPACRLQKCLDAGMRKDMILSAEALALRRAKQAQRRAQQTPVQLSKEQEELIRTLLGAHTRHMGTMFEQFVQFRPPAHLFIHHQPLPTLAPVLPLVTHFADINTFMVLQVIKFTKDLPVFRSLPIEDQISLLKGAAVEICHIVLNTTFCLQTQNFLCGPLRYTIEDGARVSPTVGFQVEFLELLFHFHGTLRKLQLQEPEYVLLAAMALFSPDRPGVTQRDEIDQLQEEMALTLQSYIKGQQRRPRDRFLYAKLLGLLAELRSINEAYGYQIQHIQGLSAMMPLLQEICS
Chain of Luciferin 4-monooxygenase (Photinus pyralis) (P08659 whole entry, looked up): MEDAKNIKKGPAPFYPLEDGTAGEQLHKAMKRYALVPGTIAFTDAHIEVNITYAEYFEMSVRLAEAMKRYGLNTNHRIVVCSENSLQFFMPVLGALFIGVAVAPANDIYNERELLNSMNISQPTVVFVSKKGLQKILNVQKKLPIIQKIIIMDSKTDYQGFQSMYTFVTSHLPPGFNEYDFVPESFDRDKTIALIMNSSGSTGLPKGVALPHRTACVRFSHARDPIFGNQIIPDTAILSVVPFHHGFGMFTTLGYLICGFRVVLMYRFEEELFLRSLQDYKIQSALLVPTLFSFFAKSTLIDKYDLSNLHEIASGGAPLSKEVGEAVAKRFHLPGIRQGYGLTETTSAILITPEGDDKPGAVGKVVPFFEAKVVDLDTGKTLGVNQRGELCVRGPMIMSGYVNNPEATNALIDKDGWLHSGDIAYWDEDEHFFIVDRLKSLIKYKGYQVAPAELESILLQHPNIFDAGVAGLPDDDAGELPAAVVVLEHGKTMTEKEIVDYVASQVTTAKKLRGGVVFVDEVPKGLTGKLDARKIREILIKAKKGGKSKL

CCCCCCOC(=O)CCCCC
inactive: Potency [1] | Potency [2] | Potency [3] | Potency [4] | Potency [5] | Potency [6] | Potency [7] | Potency [8] | Potency [9]

CC12CC3CC(C)(C1)CC(N)(C3)C2
inactive: Potency [1] | Potency [2] | Potency [3] | Potency [10] | outcome [11] | Potency [12] | outcome [13] | Potency [14] | outcome [15] | outcome [16] | Potency [5] | Potency [6] | Potency [7] | Potency [17] | Potency [18] | Potency [9] | Potency [19] | Potency [20]

CCCCCCCCCCCCCCN(C)C
inactive: activation [1] 7.58% [at 15.8 µM] | activity change, negative = cytotoxicity [2] 0.892% [at 15.8 µM] | activity change, negative = cytotoxicity [3] 0.962% [at 19 µM] | activity, negative = inhibition [4] -4.35% [at 19 µM] | viability change, negative = cytotoxic [5] -1.07% [at 19 µM] | activity change, negative = inhibition [6] -3.07% [at 23.6 µM] | viability change, negative = cytotoxic [7] 5.26% [at 19 µM] | activity change, negative = cytotoxicity [8] -1.86% [at 19 µM] | activity, negative = inhibition [17] 21.5% [at 19 µM] | activation [18] -0.414% [at 19 µM] | viability change, negative = cytotoxic [9] -1.6% [at 19 µM]

CC[C@H]1OC(=O)[C@H](C)[C@@H](O[C@H]2C[C@@](C)(OC)[C@@H](O)[C@H](C)O2)[C@H](C)[C@@H](O[C@@H]2O[C@H](C)C[C@H](N(C)C)[C@H]2O)[C@](C)(O)C[C@@H](C)/C(=N\OCOCCOC)[C@H](C)[C@@H](O)[C@]1(C)O
active: Potency [5] 14.3 µM | Potency [7] 25.5 µM | Potency [8] 14.3 µM
inactive: Potency [1] | Potency [2] | Potency [3] | Potency [10] | Potency [6] | Potency [9] | Potency [19] | Potency [20]

CC(C)N=C=NC(C)C
inactive: Potency [1] | Potency [2] | Potency [3] | Potency [4] | Potency [5] | Potency [6] | Potency [7] | Potency [8] | Potency [17] | Potency [18] | Potency [9] | Potency [19] | Potency [20]

Cc1cc(CCC(=O)OCCOCCOCCOC(=O)CCc2cc(C)c(O)c(C(C)(C)C)c2)cc(C(C)(C)C)c1O
inactive: Potency [1] | Potency [2] | Potency [3] | Potency [4] | Potency [6] | Potency [7] | Potency [8] | Potency [17] | Potency [18] | Potency [9]

CC(=O)OCC1=C(C(=O)O)N2C(=O)[C@@H](NC(=O)CSc3ccncc3)[C@H]2SC1
inactive: Potency [1] | Potency [2] | Potency [3] | Potency [4] | Potency [5] | Potency [6] | Potency [7] | Potency [8] | Potency [17] | Potency [18] | Potency [9] | Potency [19] | Potency [20]

Cc1ccc(N(CCO)CCO)cc1
inactive: Potency [1] | Potency [2] | Potency [3] | Potency [4] | Potency [5] | Potency [6] | Potency [7] | Potency [8] | Potency [17] | Potency [18] | Potency [9]

Nc1nc(-c2ccc([N+](=O)[O-])cc2)cs1
inactive: Potency [1] | Potency [2] | Potency [3] | Potency [4] | Potency [5] | Potency [6] | Potency [7] | Potency [8] | Potency [9]

CCCCCCCCCCCCCCCC(=O)OCC
inactive: Potency [1] | Potency [2] | Potency [3] | Potency [10] | Potency [5] | Potency [6] | Potency [7] | Potency [8] | Potency [9]

CCOCCC(=O)OCC
inactive: Potency [1] | Potency [2] | Potency [3] | Potency [4] | Potency [5] | Potency [6] | Potency [7] | Potency [8] | Potency [17] | Potency [18] | Potency [9]

BrC(Br)C(Br)Br
inactive: Potency [1] | Potency [2] | Potency [3] | Potency [4] | Potency [5] | Potency [7] | Potency [8] | Potency [17] | Potency [18] | Potency [9]

C/C(C=O)=C\c1ccccc1
inactive: Potency [1] | Potency [2] | Potency [3] | Potency [5] | Potency [6] | Potency [7] | Potency [8] | Potency [17] | Potency [18] | Potency [9]

CC(C)(C)C1(CCc2ccc(Cl)cc2)CO1 (centres undefined)
inactive: Potency [1] | Potency [2] | Potency [3] | Potency [5] | Potency [6] | Potency [7] | Potency [8] | Potency [17] | Potency [18] | Potency [9]

CCN(CC)CC(=O)Nc1c(C)cccc1C(=O)OC
inactive: Potency [1] | Potency [2] | Potency [3] | Potency [5] | Potency [7] | Potency [8] | Potency [17] | Potency [9]
active: Potency [18] 23.7 µM

CC(=O)C(=O)CC(C)C
inactive: Potency [1] | Potency [2] | Potency [3] | Potency [5] | Potency [6] | Potency [7] | Potency [8] | Potency [9]

CCCCCCCCCCCCCOS(=O)(=O)O
inactive: Potency [1] | Potency [3] | Potency [5] | Potency [7] | Potency [8] | Potency [9]
active: Potency [2] 24.5 µM
